An excerpt weighted towards active compounds, which were near 5.7% of everything screened.
AHR activator: activates the human aryl hydrocarbon receptor. AHR-responsive luciferase reporter cells, luminescence. activation, % at 5 µM. 320,000 compounds, 2.5% hits. P35869; in the data active means activation above about 47%;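 further: 0% = vehicle wells and 100% = reference agonist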
DAX1 inh-1: blocks DAX1 repression of SF-1 activated StAR promoter; inhibition, % at 6.8 µM; AID 652010; HEK293T StAR-luciferase reporter, SF-1/DAX-1 repression relief; 370,000 compounds, 1.1% hits;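 active means inhibition above the mean over all tested compounds plus 3 SD, cut at about 3.6% in these data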;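 further: 0% = DAX-1 cells with DMSO and 100% = cells lacking DAX-1 with DMSO; higher inhibition means more luminescence from relief of DAX-1 repression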
DAX1 inh-2: inhibits human nuclear receptor DAX1; inhibition, % at 6.75 µM; 340,000 compounds, 0.99% hits; HEK293 Gal4-DAX1 luciferase reporter, luminescence; AID 504766;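 active means inhibition above the mean over all tested compounds plus 3 SD, cut at about 4.2% in these data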;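 further: 0% = DAX1-transfected cells with DMSO and 100% = empty-vector control cells with DMSO; inhibition shows as a rise in luminescence from relieved DAX1 repression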
Target sequence (P51843 207-470 limits assumed): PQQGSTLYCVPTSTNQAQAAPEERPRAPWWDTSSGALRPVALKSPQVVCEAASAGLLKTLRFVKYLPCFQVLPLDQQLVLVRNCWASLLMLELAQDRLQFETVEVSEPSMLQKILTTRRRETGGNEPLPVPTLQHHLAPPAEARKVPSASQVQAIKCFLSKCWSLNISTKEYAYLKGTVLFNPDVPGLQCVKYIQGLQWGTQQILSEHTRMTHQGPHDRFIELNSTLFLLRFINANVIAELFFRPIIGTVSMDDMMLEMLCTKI
ssDAF12 agonist: activators of S. stercoralis DAF-12 nuclear receptor; HEK293 ssDAF-12/GRIP1 lit1-tk-luc reporter, luminescence; % of 3 µM dafachronic acid response; activation, % at 6.8 µM; 370,000 compounds, 1% hits; AID 652126;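 active means activation above the mean over all tested compounds plus 3 SD, cut at about 0.9% in these data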;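 further: 0% = DMSO-only wells and 100% = 3 µM delta7-dafachronic acid wells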
hgDAF12 agonist: hgDAF-12 agonism, primary luciferase screen; AID 687014; 370,000 compounds, 1.8% hits; HEK293 GAL4-hgDAF12 UAS-luciferase reporter, agonist luminescence; normalized to butyrate control; activation, % at 6.8 µM;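 active means activation above a cutoff set at the mean of all screened compounds plus 3 SD, cut at about 10% in these data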;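 further: 0% = DMSO wells and 100% = sodium butyrate wells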
hcDAF-12 act: H. contortus DAF-12 activation, primary screen; HEK293 hcDAF-12 lit1-tk-luc reporter, luminescence; 0% DMSO, 100% Δ7-dafachronic acid; activation, % at 6.8 µM; 370,000 compounds, 1.4% hits; AID 652067;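 active means activation above the mean of all tested compounds plus 3 SD, cut at about 5.5% in these data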;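 further: 100% = response to 3 µM Δ7-dafachronic acid high control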
LXRb hcDAF ctr: LXR-beta agonism as hcDAF-12 counter-screen. activation, % at 6.8 µM. 3,400 tested, under 10 active. HEK293 Gal4-LXR tk-luc reporter, luminescence, 24 h; normalized: DMSO 0%, positive control 100%. shares compounds with hcDAF-12 act. AID 743027;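 active means mean percent activation of the reporter above a cutoff set as the average over tested compounds plus their standard deviation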
hcDAF12 ag: confirmation of H. contortus DAF-12 agonists. HEK293 hcDAF-12 lit1-tk-luc reporter, luminescence; % of Δ7-dafachronic acid response. 3,400 compounds, 61% hits. shares compounds with hcDAF-12 act. activation, % at 6.8 µM. AID 743032;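 active means mean activation across triplicate tests above the threshold derived from the earlier primary screen, cut at about 5.5% in these data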;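 further: 0% = DMSO only wells and 100% = 3 µM Δ7-dafachronic acid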
hgDAF12 ag: hgDAF-12 agonism, confirmation assay; shares compounds with hgDAF12 agonist; HEK293 GAL4-hgDAF12 luciferase reporter, agonist mode; percent of butyrate response; activation, % at 6.8 µM; 3,300 compounds, 80% hits;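 active means mean activation over triplicate wells above the hit cutoff derived from the earlier primary screen, cut at about 11% in these data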;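 further: 0% = DMSO low control and 100% = 2 mM sodium butyrate high control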
LXR ag 2: activates human LXR-beta, counter-screen for DAF-12 agonists; HEK293 Gal4-LXR luciferase reporter, 24 h; shares compounds with hgDAF12 agonist; activation, % at 6.8 µM; 3,300 tested, under 10 active;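 active means mean activation of the triplicate above a set limit carried over from the primary screen, none filed active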
Numbers without * were called inactive.

For COCCNC(=O)c1cnn2c(C(F)F)cc(-c3ccc(C)cc3)nc12 the results were AHR activator 3, DAX1 inh-1 -1, DAX1 inh-2 0, ssDAF12 agonist -1, hgDAF12 agonist -1 and hcDAF-12 act -1.
For O=C(Nc1ccc2c(c1)CCC2)c1cccc(F)c1 the results were AHR activator 3, DAX1 inh-1 4.4*, DAX1 inh-2 1, ssDAF12 agonist 1, hgDAF12 agonist 19*, hcDAF-12 act 8.0*, LXRb hcDAF ctr 1, hcDAF12 ag 5.7*, hgDAF12 ag 14* and LXR ag 2 1.
`COc1ccc(CC(=O)Nc2cc(C)on2)cc1` gave AHR activator 2, DAX1 inh-1 0, DAX1 inh-2 0, ssDAF12 agonist -1, hgDAF12 agonist 4 and hcDAF-12 act -1.
For CC(=O)Oc1[nH]c(=O)c2cccc3c2c1CCC3 the results were DAX1 inh-1 0, DAX1 inh-2 1, ssDAF12 agonist -1, hgDAF12 agonist 0 and hcDAF-12 act -1.
C/C1=C\CCC2C(/C=C(\C)CC1)OC(=O)C2CN1CCCCC1 (stereo not drawn) was read as AHR activator 1, DAX1 inh-1 0, DAX1 inh-2 -2, ssDAF12 agonist -1, hgDAF12 agonist -5 and hcDAF-12 act -2.
`O=S(=O)(Nc1ccc(Cl)cc1)c1ccc(N2CCOCC2)c(NC(=S)NCCN2CCOCC2)c1` gave AHR activator 0, DAX1 inh-1 -1, DAX1 inh-2 0, ssDAF12 agonist -2, hgDAF12 agonist -2 and hcDAF-12 act 1.
For CCOC(=O)/C(=N\Nc1ncnc2ccccc12)c1ccc(OC)cc1 the results were AHR activator 32, DAX1 inh-1 3, DAX1 inh-2 1, ssDAF12 agonist 2.4*, hgDAF12 agonist 18*, hcDAF-12 act 17*, LXRb hcDAF ctr 2, hcDAF12 ag 11*, hgDAF12 ag 17* and LXR ag 2 1.
Screening COC(=O)C1=C(C)N(C)C(=NCc2cc(OC)c(OC)c(OC)c2)NC1c1cccc(F)c1 (stereo not drawn) returned DAX1 inh-1 0, ssDAF12 agonist -1, hgDAF12 agonist 1 and hcDAF-12 act 0.
For O=C(CCS(=O)(=O)c1ccc(Br)cc1)NC1CCCC1 the results were AHR activator -1 and DAX1 inh-2 0.
Screening CC(=O)Nc1ccc(NC(=O)CSc2nnc(NC(=O)c3ccccc3F)s2)cc1 returned DAX1 inh-1 3, DAX1 inh-2 1, ssDAF12 agonist 0, hgDAF12 agonist 17*, hcDAF-12 act 7.1*, LXRb hcDAF ctr 1, hcDAF12 ag 7.2*, hgDAF12 ag 13* and LXR ag 2 0.
O=C(Nc1ccccc1)c1cc2ccccc2s1 was read as DAX1 inh-1 4.2*, DAX1 inh-2 3, ssDAF12 agonist 1.1*, hgDAF12 agonist 22*, hcDAF-12 act 10*, LXRb hcDAF ctr 2, hcDAF12 ag 11*, hgDAF12 ag 20* and LXR ag 2 1.
For Cc1n[nH]c(C)c1NC(=O)CSc1nnnn1-c1cccc(F)c1 the results were AHR activator 8, DAX1 inh-1 1, DAX1 inh-2 0, ssDAF12 agonist 0, hgDAF12 agonist 1 and hcDAF-12 act 0.
For Cc1ccccc1-c1csc(C(O)(c2ccccc2)C(F)(F)F)n1 (stereo not drawn) the results were DAX1 inh-1 2, ssDAF12 agonist -1, hgDAF12 agonist -2 and hcDAF-12 act -1.
O=C1c2ccccc2-c2nc3ccccc3cc21 was read as AHR activator 29, DAX1 inh-1 2, DAX1 inh-2 4, ssDAF12 agonist 1.0*, hgDAF12 agonist 15*, hcDAF-12 act 7.9*, LXRb hcDAF ctr 1, hcDAF12 ag 9.9*, hgDAF12 ag 17* and LXR ag 2 1.
`Cc1ccc(NC(=S)Nc2ccc(OC(F)F)c(Cl)c2)cc1F` gave AHR activator -1, DAX1 inh-1 0, DAX1 inh-2 0, ssDAF12 agonist 0, hgDAF12 agonist -4 and hcDAF-12 act -1.
COc1ccc2nc(C)cc(NCc3ccc(F)cc3)c2c1 was read as AHR activator 21, DAX1 inh-1 1, DAX1 inh-2 0, ssDAF12 agonist 0, hgDAF12 agonist 0 and hcDAF-12 act 0.
CCC(Oc1ccccc1)C(=O)OCC(=O)N(CC)c1c(N)n(Cc2ccccc2)c(=O)[nH]c1=O (stereo not drawn) was read as AHR activator 1, DAX1 inh-1 0, DAX1 inh-2 0, ssDAF12 agonist -1, hgDAF12 agonist 0 and hcDAF-12 act -1.
Screening Cc1c(Cl)cccc1NC(=S)NCCc1ccc(C(F)(F)F)cc1 returned AHR activator 1, DAX1 inh-1 -1, DAX1 inh-2 0, ssDAF12 agonist -2, hgDAF12 agonist -2 and hcDAF-12 act 0.
Cc1nn(-c2ccccc2)c(N)c1N=Nc1ccccc1 was read as AHR activator 18, DAX1 inh-1 1, DAX1 inh-2 1, ssDAF12 agonist 0, hgDAF12 agonist 10 and hcDAF-12 act 4.
Screening COc1ccc2cc(C(N)=O)c(=Nc3ccccc3)oc2c1 returned AHR activator 24, DAX1 inh-1 4.3*, DAX1 inh-2 2, ssDAF12 agonist 0, hgDAF12 agonist 14*, hcDAF-12 act 14*, LXRb hcDAF ctr 1, hcDAF12 ag 2, hgDAF12 ag 13* and LXR ag 2 1.
Screening COc1cccc(-c2noc(-c3cccs3)n2)c1 returned AHR activator 48*, DAX1 inh-1 4.0*, DAX1 inh-2 2, ssDAF12 agonist 1.4*, hgDAF12 agonist 15*, hcDAF-12 act 6.9*, LXRb hcDAF ctr 2, hcDAF12 ag 11*, hgDAF12 ag 21* and LXR ag 2 1.
